# Measured values: ChEMBL document CHEMBL3988442, “University of Dundee, Small-Polar-MMV Screening Library” (2021)
# For some assays here: Entries with a potency or affinity are not part of this list.
# Experiments:
# Parameters in all cases: scale not given: direction of the effect not stated beside the values
# [1] = target: Protein translocase subunit SecA (Escherichia coli (strain K12)) (UniProt P10408); experiment: Assay to Identify E. coli SecA ATPase Inhibitors; format: functional; conditions: 30 µM
# Chain of Protein translocase subunit SecA (Escherichia coli (strain K12)) (P10408 whole entry): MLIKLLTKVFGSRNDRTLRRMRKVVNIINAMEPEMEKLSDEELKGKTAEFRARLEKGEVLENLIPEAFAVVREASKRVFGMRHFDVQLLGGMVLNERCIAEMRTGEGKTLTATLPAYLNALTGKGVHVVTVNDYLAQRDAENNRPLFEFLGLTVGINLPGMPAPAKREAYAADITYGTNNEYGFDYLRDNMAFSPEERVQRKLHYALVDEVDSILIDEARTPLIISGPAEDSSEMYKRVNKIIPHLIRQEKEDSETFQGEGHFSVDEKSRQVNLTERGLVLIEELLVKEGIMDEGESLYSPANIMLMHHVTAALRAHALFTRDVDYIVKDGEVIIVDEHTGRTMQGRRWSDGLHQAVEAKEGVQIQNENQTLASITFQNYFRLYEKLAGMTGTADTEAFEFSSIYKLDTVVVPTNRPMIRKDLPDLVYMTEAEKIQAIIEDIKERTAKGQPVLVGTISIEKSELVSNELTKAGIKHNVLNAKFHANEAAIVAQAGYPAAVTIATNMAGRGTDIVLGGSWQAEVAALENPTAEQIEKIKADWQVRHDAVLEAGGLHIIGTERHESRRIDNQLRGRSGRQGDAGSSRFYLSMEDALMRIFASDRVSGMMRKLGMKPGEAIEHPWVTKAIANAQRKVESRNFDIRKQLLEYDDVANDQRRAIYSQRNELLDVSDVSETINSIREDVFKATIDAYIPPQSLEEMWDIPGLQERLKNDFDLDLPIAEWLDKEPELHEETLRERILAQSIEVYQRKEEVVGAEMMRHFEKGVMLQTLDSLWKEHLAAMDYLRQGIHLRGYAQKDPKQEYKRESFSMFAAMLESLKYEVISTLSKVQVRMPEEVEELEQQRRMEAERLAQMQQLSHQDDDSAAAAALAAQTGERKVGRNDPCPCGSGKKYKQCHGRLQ
# [2] = target: T1, Ubiquitin-activating enzyme e1, putative (Leishmania donovani (strain BPK282A1)) (UniProt E9BSI1); experiment: Leishmania donovani Ubiquitin Activating Enzyme (LdE1); format: functional; conditions: 30 µM
# T1 sequence (whole entry): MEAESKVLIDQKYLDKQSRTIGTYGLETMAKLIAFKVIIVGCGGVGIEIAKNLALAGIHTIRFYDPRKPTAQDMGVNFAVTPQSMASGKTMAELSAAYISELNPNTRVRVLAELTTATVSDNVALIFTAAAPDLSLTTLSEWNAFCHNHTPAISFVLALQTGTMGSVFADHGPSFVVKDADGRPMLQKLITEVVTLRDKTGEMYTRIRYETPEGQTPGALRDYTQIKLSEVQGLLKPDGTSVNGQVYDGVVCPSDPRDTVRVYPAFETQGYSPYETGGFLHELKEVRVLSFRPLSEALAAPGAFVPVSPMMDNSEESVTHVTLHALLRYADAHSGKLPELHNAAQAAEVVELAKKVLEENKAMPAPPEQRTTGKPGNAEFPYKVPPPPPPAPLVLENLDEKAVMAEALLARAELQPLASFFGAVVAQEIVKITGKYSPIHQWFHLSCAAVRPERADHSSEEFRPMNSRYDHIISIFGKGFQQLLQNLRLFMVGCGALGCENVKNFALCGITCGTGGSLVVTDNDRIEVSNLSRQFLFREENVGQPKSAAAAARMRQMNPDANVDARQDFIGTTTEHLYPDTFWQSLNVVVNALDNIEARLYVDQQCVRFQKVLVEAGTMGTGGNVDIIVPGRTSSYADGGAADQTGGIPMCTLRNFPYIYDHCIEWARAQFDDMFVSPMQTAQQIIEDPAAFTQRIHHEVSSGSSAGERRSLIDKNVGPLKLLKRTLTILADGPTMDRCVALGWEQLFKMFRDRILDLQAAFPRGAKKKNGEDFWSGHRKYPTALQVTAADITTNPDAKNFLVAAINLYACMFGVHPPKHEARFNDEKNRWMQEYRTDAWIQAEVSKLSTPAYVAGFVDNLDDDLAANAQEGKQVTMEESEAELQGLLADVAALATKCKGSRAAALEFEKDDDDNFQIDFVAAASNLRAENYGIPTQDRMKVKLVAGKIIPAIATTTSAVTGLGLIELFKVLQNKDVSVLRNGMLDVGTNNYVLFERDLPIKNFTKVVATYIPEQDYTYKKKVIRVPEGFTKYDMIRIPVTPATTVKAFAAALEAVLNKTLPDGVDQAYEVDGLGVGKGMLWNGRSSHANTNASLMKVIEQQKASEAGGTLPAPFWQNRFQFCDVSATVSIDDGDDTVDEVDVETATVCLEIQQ
# [3] = target: AMP-activated protein kinase, AMPK (Homo sapiens) (UniProt P54646+O43741+P54619+Q9UGJ0+Q9Y478+Q13131+Q9UGI9); experiment: AMP-dependent Kinase enzyme assay. An in vitro enzyme assay that detects ADP turnover that is directly proportional to AMPK activity. This uses naive AMPK that is activated during the assay with MK-8722; format: functional; conditions: 30 µM
# [4] = target: Sialic acid-binding Ig-like lectin 9 (Homo sapiens) (UniProt Q9Y336); experiment: Hs-Siglec9 ALPHAscreen SOP 20170721; conditions: 10 µM
# Chain of Sialic acid-binding Ig-like lectin 9 (Homo sapiens) (Q9Y336 whole entry): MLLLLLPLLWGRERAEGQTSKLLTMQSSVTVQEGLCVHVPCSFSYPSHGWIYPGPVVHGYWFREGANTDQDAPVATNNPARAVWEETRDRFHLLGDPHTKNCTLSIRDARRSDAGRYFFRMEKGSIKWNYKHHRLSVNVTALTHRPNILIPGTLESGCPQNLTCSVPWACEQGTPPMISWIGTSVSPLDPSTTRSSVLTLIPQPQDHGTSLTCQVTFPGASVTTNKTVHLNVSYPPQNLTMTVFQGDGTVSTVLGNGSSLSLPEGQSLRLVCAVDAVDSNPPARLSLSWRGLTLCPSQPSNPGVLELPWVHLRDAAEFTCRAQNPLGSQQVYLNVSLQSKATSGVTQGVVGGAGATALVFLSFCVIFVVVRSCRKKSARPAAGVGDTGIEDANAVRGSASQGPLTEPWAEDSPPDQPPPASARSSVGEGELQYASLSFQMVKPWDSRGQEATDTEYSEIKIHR
# Trypanosoma cruzi = experiment: Trypanosoma cruzi phosphomannomutase and mannose-1-phosphate guanylyltransferase assay; format: functional; conditions: 10 µM
# [5] = target: T2, Arginase-2, mitochondrial (Homo sapiens) (UniProt P78540); experiment: in vitro enzyme assay to detect the production of urea directly proportional to the activity of Arginase II; format: functional; conditions: 33.3 µM; also: in the data most compounds retested in dose-response had high values
# T2 sequence (whole entry): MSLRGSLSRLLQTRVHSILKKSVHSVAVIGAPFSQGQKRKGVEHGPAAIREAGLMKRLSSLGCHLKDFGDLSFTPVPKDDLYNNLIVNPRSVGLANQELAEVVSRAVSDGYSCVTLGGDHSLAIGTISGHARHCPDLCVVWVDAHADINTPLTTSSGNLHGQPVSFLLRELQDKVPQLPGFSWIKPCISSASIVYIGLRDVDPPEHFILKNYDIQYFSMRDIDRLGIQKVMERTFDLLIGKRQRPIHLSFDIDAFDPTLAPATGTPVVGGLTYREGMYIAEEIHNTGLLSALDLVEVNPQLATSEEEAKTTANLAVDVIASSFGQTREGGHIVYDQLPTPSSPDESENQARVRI
# [6] = target: T3, Proteasome subunit beta (Trypanosoma cruzi) (UniProt O96673); experiment: Trypanosoma cruzi proteasome chymotrypsin-like activity (TcProtChymo) assay.; also: in the data most compounds retested in dose-response had high values; format: functional; conditions: 9.37 µM
# T3 sequence (whole entry): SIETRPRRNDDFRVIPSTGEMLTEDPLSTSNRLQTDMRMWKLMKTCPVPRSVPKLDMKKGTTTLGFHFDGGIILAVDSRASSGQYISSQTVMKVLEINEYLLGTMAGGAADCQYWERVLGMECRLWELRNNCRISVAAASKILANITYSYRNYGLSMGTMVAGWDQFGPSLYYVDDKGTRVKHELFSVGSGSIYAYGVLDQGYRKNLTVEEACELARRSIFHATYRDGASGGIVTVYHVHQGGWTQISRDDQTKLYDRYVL
# Homo sapiens = species: Homo sapiens; experiment: To identify inhibition of the IFN signalling (Jak-Stat) pathway via expression of an eGFP reporter gene under the control of an IFN-stimulated response element (ISRE) containing MxA promoter.; format: functional; conditions: 30 µM
# [7] = target: T4, Tyrosyl-tRNA synthetase, putative (Trypanosoma cruzi (strain CL Brener)) (UniProt Q4DSP6); experiment: Trypanosoma cruzi tyrosyl tRNA synthetase (TcYRS) _High Tyrosine SOP; format: functional; conditions: 30 µM; also: in the data most compounds retested in dose-response had high values
# T4 sequence (whole entry): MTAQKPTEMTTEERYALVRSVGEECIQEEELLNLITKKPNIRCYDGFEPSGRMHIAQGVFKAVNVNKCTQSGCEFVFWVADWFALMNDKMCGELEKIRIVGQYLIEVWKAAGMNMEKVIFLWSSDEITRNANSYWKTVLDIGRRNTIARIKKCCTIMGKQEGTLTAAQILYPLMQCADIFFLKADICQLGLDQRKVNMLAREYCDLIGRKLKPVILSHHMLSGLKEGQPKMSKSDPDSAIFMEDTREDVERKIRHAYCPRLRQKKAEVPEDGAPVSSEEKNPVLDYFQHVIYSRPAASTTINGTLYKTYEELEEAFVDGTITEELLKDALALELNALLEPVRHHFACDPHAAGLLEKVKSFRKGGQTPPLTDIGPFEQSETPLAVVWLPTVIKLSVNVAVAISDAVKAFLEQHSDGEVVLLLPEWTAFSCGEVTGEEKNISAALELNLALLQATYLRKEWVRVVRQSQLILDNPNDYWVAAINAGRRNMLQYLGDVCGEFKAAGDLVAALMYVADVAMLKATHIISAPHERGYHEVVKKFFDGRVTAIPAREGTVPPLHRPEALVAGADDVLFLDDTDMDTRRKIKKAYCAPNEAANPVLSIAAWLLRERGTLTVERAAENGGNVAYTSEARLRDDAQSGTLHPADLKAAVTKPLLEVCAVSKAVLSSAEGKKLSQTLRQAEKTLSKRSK
# [8] = target: T4, Tyrosyl-tRNA synthetase, putative (Trypanosoma cruzi (strain CL Brener)); experiment: Trypanosoma cruzi tyrosyl tRNA synthetase (TcYRS) SOP; format: functional; conditions: 30 µM
# [9] = target: Chromo domain-containing protein 1 (Saccharomyces cerevisiae (strain ATCC 204508 / S288c) (Baker's yeast)) (UniProt P32657); experiment: ScCHD-1 Enzyme Inhibition Assay; format: functional; conditions: 30 µM; also: in the data most compounds retested in dose-response had high values
# Chain of Chromo domain-containing protein 1 (Saccharomyces cerevisiae (strain ATCC 204508 / S288c) (Baker's yeast)) (P32657 whole entry, the tested form may be a part): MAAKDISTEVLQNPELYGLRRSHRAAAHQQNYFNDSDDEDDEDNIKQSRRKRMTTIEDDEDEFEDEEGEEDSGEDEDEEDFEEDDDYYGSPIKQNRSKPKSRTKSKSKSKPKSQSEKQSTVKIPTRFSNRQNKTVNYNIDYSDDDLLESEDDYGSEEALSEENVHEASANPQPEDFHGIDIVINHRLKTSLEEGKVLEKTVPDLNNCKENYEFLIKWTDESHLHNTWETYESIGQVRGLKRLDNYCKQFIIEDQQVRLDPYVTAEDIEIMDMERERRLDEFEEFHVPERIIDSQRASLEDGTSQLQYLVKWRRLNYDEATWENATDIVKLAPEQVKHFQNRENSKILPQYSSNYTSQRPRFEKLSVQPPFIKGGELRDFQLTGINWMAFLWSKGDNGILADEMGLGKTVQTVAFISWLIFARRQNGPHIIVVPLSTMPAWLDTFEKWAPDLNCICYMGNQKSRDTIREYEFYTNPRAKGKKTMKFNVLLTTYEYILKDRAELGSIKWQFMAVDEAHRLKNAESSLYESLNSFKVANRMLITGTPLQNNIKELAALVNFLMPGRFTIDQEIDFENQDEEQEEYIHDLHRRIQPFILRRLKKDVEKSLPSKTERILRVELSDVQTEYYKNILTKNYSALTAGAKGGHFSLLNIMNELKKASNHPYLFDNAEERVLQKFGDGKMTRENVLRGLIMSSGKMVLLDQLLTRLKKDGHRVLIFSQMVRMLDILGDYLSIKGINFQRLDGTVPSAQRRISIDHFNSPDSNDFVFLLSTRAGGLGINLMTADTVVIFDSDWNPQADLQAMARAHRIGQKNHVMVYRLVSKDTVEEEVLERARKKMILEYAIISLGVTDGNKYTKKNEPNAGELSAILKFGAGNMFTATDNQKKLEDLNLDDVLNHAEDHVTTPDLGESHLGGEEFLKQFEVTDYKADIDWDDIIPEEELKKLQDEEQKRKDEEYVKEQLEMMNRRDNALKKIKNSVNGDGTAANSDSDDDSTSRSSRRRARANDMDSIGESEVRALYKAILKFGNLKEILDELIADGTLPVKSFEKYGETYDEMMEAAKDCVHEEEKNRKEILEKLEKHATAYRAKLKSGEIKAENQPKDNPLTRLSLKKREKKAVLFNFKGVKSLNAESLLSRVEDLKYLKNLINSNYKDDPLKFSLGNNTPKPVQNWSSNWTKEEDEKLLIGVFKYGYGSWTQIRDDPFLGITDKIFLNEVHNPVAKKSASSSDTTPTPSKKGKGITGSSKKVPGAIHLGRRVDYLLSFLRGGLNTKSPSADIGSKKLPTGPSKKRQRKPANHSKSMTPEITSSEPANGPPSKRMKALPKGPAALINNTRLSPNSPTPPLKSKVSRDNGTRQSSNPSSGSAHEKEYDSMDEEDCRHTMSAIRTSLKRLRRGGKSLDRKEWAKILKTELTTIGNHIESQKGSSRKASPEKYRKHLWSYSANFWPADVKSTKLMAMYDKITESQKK
SMILES,Percent Effect [1] [%],Percent Effect [2] [%],Percent Effect [3] [%],Percent Effect [4] [%],Percent Effect (Trypanosoma cruzi) [%],Percent Effect [5] [%],Percent Effect [6] [%],Percent Effect (Homo sapiens) [%],Percent Effect [7] [%],Percent Effect [8] [%],Percent Effect [9] [%]
Cc1ccc(N2CCCC(NCC(=O)NCC3CC3)C2)nn1 (stereo not given),-4.97,6.33,-6.37,2.61,1.13,-1.94,15.8,-5.61,7.29,15.2,-25.7
Cc1ccc2c(c1)C1(CCNCC1)CN2C(=O)CN(C)C,-3.67,10.8,5.31,-2.86,-7.14,1.59,15.7,14.1,5.41,12.8,-2.47
Cc1ccc(C(=O)N2CCC3(CC2)NC(=O)CC3c2ccccc2)cn1 (stereo not given),-2.54,2.67,3.38,7.94,0.965,-48.6,7.35,-9.77,2.08,5,-2.72
COC(=O)c1cc(OCC2CCC2)cc(C(=O)N[C@@H]2CNCC[C@H]2O)c1,-7.97,0,-18.2,10.2,-0.392,-2.73,4.44,36,0,0,-7.21
O=C(c1ccncc1F)N1CCc2ncnc(-c3ccncc3)c2CC1,-6.29,5.41,-2.05,-1.21,-5.38,-0.955,10.7,14,1.08,7.69,0.761
CCNC(=O)c1nc2c(s1)CCCN2S(C)(=O)=O,-5.43,24,-3.85,-4.95,0.772,-56.8,5.81,22.1,-6.25,15,-18.4
O=C(NC1(c2cccc(F)c2)CCOCC1)c1cc[nH]n1,-4.6,5.2,0.0633,4.75,0.885,-23.4,5.32,4.47,2.15,3.7,-1.53
CN1CCN(Cc2nnc(C3CCN(CC4CC4)CC3)n2C)CC1,0.271,8.22,4.92,1.71,3.13,7.27,13.3,22.3,8.6,17.5,-3.38
O=C(c1ccco1)N1CC[C@H]2[C@H]1CCN2CC1CCOCC1,-5.53,0,11.2,-3.38,-3.74,1.17,-2.56,6.93,6.38,3.85,-1.01
CC(C)N(C)Cc1cnc2n1CCN(C(=O)NC1CCCC1)C2,-1.5,0,9.85,-1.01,-7.09,3.96,13.7,7.83,1.06,1.28,0.39
